The campaign covered roughly 69,000 compounds. Fewer than 10 were called active. Inconclusive results (about 100%) are left out. How the calls were made is not given here. The list shows a part of the results.
target: UDP-N-acetylglucosamine--peptide N-acetylglucosaminyltransferase 110 kDa subunit (Homo sapiens) (UniProt O15294); experiment: O-Glc NAc Transferase (sOGT); settings: sOGT fluorescence polarization UDP-GlcNAc probe displacement
Description: NIH Molecular Libraries Screening Centers Network [MLSCN]
NIH Chemical Genomics Center [NCGC]
Suzanne Walker [Harvard Medical School]
OGT is the sole enzyme that mediates the attachment of O-GlcNAc groups to serine and threonine residues in the nucleus and cytoplasm of eukaryotic cells, and no specific inhibitors are known. This type of glycosylation is involved in signal transduction and plays a key role in many essential cellular processes. High O-GlcNAc levels have been correlated to insulin resistance and type 2 diabetes. In addition to elucidating the role of O-GlcNAc in cellular processes, inhibitors of OGT might be useful in studying and perhaps treating type 2 diabetes. Since HTS-amenable direct assay for OGT activity is currently unavailable, a simpler substrate-displacement screen was performed. The signal measured is based on the change in fluorescence polarization of a fluorescein-labeled UDP-GlcNAc upon displacement from its complex with OGT. Recombinant truncated version of the enzyme, sOGT, as well as labeled probe, were made available by Suzanne Walker and Benjamin Gross, Harvard Medical School.
NCGC Assay Protocol Summary:
20 mM phosphate buffer, pH 8.0, 0.01% Tween-20, 500 uM THP (Tris (hydroxypropyl) phosphine).
50 nM/1.5 uM sOGT /100 uM UDP in columns 3 and 4 as negative control (full inhibition of binding, 0 % activity).
50 nM probe/1.5 uM sOGT in columns 1, 2, 5-48. Titration of UDP control (from 40 mM, then 1:2) pin-transferred to column 2. Column 1 is neutral (100% activity).
Three uL of reagents were dispensed to 1536-well Greiner black plates. Compounds and controls (20 nL) were transferred via Kalypsys PinTool. The plates were incubated for 15 min at room temperature, and then read on ViewLux (Perkin-Elmer) High-throughput CCD imager using fluorescein polarization filter set and 45 seconds exposure time. During dispense, reagent bottles were kept submerged into 4 deg C water bath and all liquid lines were covered with aluminum foil to minimize probe and protein degradation.
Keywords: NIH Roadmap, MLSCN, MLI, MLSMR, sOGT, qHTS, NCGC

Sequence of UDP-N-acetylglucosamine--peptide N-acetylglucosaminyltransferase 110 kDa subunit (Homo sapiens) (O15294 whole entry, looked up): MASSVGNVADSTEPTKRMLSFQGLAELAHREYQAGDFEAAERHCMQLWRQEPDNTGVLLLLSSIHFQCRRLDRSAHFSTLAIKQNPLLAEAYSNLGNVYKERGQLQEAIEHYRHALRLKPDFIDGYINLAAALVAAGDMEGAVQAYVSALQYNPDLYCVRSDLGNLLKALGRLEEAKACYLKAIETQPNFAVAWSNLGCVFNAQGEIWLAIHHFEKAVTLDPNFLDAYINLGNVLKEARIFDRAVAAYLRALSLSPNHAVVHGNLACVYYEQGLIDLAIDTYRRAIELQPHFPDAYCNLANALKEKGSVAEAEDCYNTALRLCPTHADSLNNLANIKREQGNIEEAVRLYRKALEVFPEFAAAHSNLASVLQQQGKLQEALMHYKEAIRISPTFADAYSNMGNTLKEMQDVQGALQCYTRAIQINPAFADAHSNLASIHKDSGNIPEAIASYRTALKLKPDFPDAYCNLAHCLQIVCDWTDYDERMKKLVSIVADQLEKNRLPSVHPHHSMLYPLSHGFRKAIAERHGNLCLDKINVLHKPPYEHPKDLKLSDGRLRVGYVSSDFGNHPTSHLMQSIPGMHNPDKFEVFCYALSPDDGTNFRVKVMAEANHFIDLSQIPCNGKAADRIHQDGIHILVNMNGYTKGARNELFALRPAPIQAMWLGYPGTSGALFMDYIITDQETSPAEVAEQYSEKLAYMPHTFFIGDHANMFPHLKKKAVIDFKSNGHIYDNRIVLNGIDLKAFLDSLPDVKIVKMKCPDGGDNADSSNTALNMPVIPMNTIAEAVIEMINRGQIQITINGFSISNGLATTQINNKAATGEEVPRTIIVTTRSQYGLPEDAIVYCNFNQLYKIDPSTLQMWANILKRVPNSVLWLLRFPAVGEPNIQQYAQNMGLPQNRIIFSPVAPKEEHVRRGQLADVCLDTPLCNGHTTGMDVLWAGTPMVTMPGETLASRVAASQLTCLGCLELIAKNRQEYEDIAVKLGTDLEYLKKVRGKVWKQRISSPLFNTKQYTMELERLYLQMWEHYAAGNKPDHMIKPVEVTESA

Potency, active:
Cc1cc(-c2ccc(N=Nc3ccc4c(S(=O)(=O)O)cc(S(=O)(=O)O)c(N)c4c3O)c(C)c2)ccc1N=Nc1ccc2c(S(=O)(=O)O)cc(S(=O)(=O)O)c(N)c2c1O 43.7 µM
CCCn1c(=O)c(C)cn2nc(N)nc12 31.1 µM
CCCCCCCCCCCCC/C=C\[C@@H](O)[C@H](CO)NC(C)=O 25.2 µM
O=C(O)C1=CC(=C(c2ccc(O)c(C(=O)O)c2)c2ccc(O)c(C(=O)O)c2)C=CC1=O 21.8 µM
Nc1c(S(=O)(=O)O)cc(Nc2ccc(Nc3nc(Cl)nc(Nc4ccc(S(=O)(=O)O)cc4)n3)c(S(=O)(=O)O)c2)c2c1C(=O)c1ccccc1C2=O 22.3 µM
